Consider 40 molecules from PubChem BioAssay (NCI).

Compounds without any hit were thinned out: in the full panel of roughly 83,000, 20% have a hit.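 The endpoint reported here, percent growth, reads 100 for growth as untreated, 0 for no net growth and -100 for all cells dead.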 A number with no mark means an inactive call. The source made the active and inactive calls.

The assay relates to CCRF-CEM leukemia. The assay can be described thus: NCI-60 one-dose screen, 48 h (100 = growth as untreated, 0 = no growth, -100 = all killed). To be noted: 10 µM unless noted. Here is the method:
Growth inhibition of the CCRF-CEM human tumor cell line is measured as a screen for anti-cancer activity. Cells are grown in 96 well plates and exposed to the test compound for 48 hours. Compounds are tested at a single concentration, which is 10^-5 M for most compounds. The reported endpoint is percent growth (GI% or GIPRCNT), where numbers from 0 - 100% represent growth inhibition, and numbers from -100% - 0 represent cell death. For example, a value of 40 represents 60% growth inhibition. A value of 0 means no net growth occurred over the course of the experiment. A value of -40 indicates 40% of cells at the beginning of the experiment died by the end of the experiment. A value of -100 means all cells are dead at the end of the experiment.
NCI-60 Human Tumor Cell Lines Screen was performed using the standard one-dose NCI protocol, which is described in more detail at https://dtp.cancer.gov/discovery_development/nci-60/default.htm.
Compounds with GIPRCNT values below 10 were considered active. Activity score was based on GIPRCNT using the following formula: […]
Score is 0 for GIPRCNT values of 100 or above, 50 for GIPRCNT values of 0, and 100 for GIPRCNT values of -100.
`O=C(CSc1nc(-c2ccc(Cl)cc2)cn1-c1ccc(Cl)cc1)c1ccc(Br)cc1`: the growth was 92.8%.

Consider `Nc1cc2c(cc1N)-c1cc(N)c(N)cc1C2`, for which the growth is 88.2%.

As for `C=C1C(=O)O[C@H]2[C@H]1CC/C(COC(=O)NCCc1ccc(OC)cc1)=C\CC[C@@]1(C)O[C@@H]21`, the growth was 3.44% (active).

Take `NC(=S)NN=C1CCCCC1`: the growth is 39.6%.

Turning to `COc1cc(OC)c(C(=O)/C=C/c2cccc(C(F)(F)F)c2)c(OC)c1`, the growth was 4.41% (active).

Regarding `COc1cc(-n2nc(C(=O)Nc3ccc(C(=O)O)cc3)nc2-c2ccccc2)cc(OC)c1OC`, the growth is 89%.

With `CCOP(=O)(CCN1CCN(CCCCCOc2cc3c(cc2OC)C(=O)N2CCC[C@H]2C=N3)CC1)OCC`, the growth is 11%.

Take `COc1ccc(Cn2cc(COc3cc(/C=C/C(=O)c4cc(OC)c(OC)c(OC)c4)ccc3OC)nn2)cc1`: the growth is 2.56% (active).

Take `O=C(O)C(=Cc1c2ccccc2cc2ccccc12)C(=O)O`: the growth is 101%.

With `COc1ccc(-c2nnc(COc3ccc(NS(=O)(=O)c4ccc(OC)cc4)cc3F)o2)cc1`, the growth was 43.1%.

Consider `C/C(=C\c1csc(C)n1)[C@@H]1C[C@@H]2O[C@]2(C)CCC[C@H](C)[C@H](O)[C@@H](C)C(=O)C(C)(C)[C@@H](O)CC(=O)N1`, for which the growth is -80.7% (active).

In the case of `COC12CC(=O)C(C(C)=O)=C(O)C1(C)c1c(O)c(C)c(O)c(C(C)=O)c1O2` (stereo not given), the growth was 47.2%.

With `CC(C)(C)c1ccc(S(=O)(=O)Oc2ccc3c4c(c(=O)oc3c2)CCCCC4)cc1`, the growth is 58.6%.

On to `CC(=O)C1CCC(C)=CC1=O` (stereo not given), for which the growth is 100%.

Take `O=c1[nH]c(-c2cn(-c3ccc(Cl)cc3)nn2)nc2ccccc12`: the growth was 98.6%.

Take `N#CC1=C(N)n2nc(-c3ccncc3)nc2NC1c1cccc2ccccc12` (stereo not given): the growth is 87.7%.

For `O=S(=O)(NCCCNc1cc(-c2cn(-c3ccccc3)nc2-c2cccc(O)c2)ccn1)c1ccc(C(F)(F)F)cc1`, the growth was 30.2%.

For the molecule `COc1cc(Cn2c(-c3nonc3N)nc3ccccc32)ccc1C`, the growth was 16.2%.

Take `CN(C)c1ccc(C2CC(c3ccccc3)=NN2/C=C2\SC(=O)NC2=O)cc1` (stereo not given): the growth is 113%.

Take `CCc1cccc(C)c1NC(=O)c1sc2nc3c(cc2c1N)C(=O)CCC3`: the growth is 9.81% (active).

In the case of `CCN(CC)S(=O)(=O)c1ccc2[nH]c(=O)cc(C(=O)Nc3ccc(OC)cc3OC)c2c1`, the growth is 92.6%.

Regarding `C=C1C(=O)O[C@H]2[C@H](O)[C@@H](C)CCC/C(C)=C/CC[C@@]3(C)O[C@@H]3C[C@@H]12`, the growth was 79.5%.

For the molecule `O=C(O)c1ccc(-n2cc(CNc3ccc(C(F)(F)F)cc3)c(-c3ccccc3)n2)cc1`, the growth was 91.4%.

In the case of `NCCSC(c1ccccc1)(c1ccccc1)c1ccccc1`, the growth is 2.43% (active).

In the case of `c1ccc2nc(-c3ccc4ccccc4n3)ccc2c1`, the growth is 90%.

For the molecule `CCn1cc(C(=O)O)c(=O)c2cc(F)c(N3CCN(S(=O)(=O)c4c(C)cc(C)cc4C)CC3)cc21`, the growth was 81.8%.

In the case of `O=C(/C=C/CN1CCOCC1)Nc1cc2c(Nc3ccc(F)c(Cl)c3F)ncnc2cc1OCCOC(F)F`, the growth is 94%.

On to `Cc1ccc(S(=O)(=O)N2CCC(C(=O)Nc3ccc(F)cc3F)CC2)cc1`, for which the growth is 101%.

Regarding `CCCCCCOc1ccc(C2(Cl)c3ccccc3N(C)c3ccccc32)cc1`, the growth is 89.2%.

As for `Cc1sc2nc(CSc3nnc(-c4ccco4)o3)[nH]c(=O)c2c1C`, the growth is 64.3%.

Regarding `COc1ncc(-c2ccc3ncnc(Nc4cccc(Cl)c4)c3c2)cc1N(S(C)(=O)=O)S(C)(=O)=O`, the growth was 86.8%.

In the case of `O=C(CNc1c(Cl)cccc1Cl)Nc1ccc(-c2nc3ccccc3s2)cc1`, the growth is 2.24% (active).

`O=c1oc2cc(OS(=O)(=O)c3ccccc3)c(Cl)cc2c2c1CCCCCC2`: the growth is 81%.

Regarding `O=C(Nc1ccc(Cl)cc1)c1cc(-c2ccc(F)cc2)c2sc(=O)[nH]c2n1`, the growth is 16.8%.

For `O=[N+]([O-])c1c(S(=O)(=O)O)cc2cc(S(=O)(=O)O)ccc2c1[N+](=O)[O-]`, the growth is 107%.

Consider `Nc1c(C(=O)Nc2ccccc2)sc2nc3c(cc12)CCCCC3`, for which the growth is 2.92% (active).

As for `CC[C@H](C)[C@@H]1NC(=O)[C@H]([C@@H](C)O)NC(=O)C(Cc2ccccc2)NC(=O)[C@@H]2CCCN2C(=O)C(C(C)C)NC(=O)C(Cc2ccccc2)NC(=O)CNC(=O)[C@@H]2CCCN2C1=O` (stereo not given in full), the growth was 20%.

Turning to `O=C(NNC(=S)Nc1ccccc1)c1ccccn1`, the growth is 18.8%.

Regarding `Cn1c(-c2nonc2NC(=O)c2ccc(F)cc2)nc2ccccc21`, the growth is 105%.

As for `CC(=O)N1Cc2ccccc2C(C)Cc2cc(Cl)ccc21` (stereo not given), the growth is 110%.
